Here are results for 40 compounds from PubChem BioAssay (Tox21).

Records with an inconclusive call do not appear. Entries that show only a call come without a potency. The source made the active and inactive calls. Calls come from the whole dose curve; as a rule, active = well fitted activation curve with a large enough effect in the repeat runs; inconclusive = weak or mixed curves; inactive = no such curve, though single readings can be large or run the other way.

The nature of the test: qHTS assay for small molecules that induce genotoxicity in human embryonic kidney cells expressing luciferase-tagged ATAD5 (AID 651632). Note: nearly all actives have a fitted effect of over 15% in size. As to conditions: HEK293T ATAD5-luciferase induction, 16 h; series mostly up to 83.3 µM. The source says:
U.S. Tox21 Program National Center for Advancing Translational Sciences [NCATS] NIH Chemical Genomics Center [NCGC] U.S. Environmental Protection Agency [EPA] National Institutes of Environmental Health Sciences [NIEHS] National Toxicology Program [NTP] U.S. Food and Drug Administration [FDA] Tox21 Assay Overview: As cancer cells divide rapidly and during every cell division they need to duplicate their genome by DNA replication. The failure to do so results in the cancer cell death. Based on this concept, many chemotherapeutic agents were developed but have limitations such as low efficacy and severe side effects etc. A new cell based assay was developed to find the compounds that effectively block DNA replication either by directly damaging DNA or by inhibiting other cellular mechanisms. Enhanced Level of Genome Instability Gene 1 (ELG1; human ATAD5) protein levels increase in response to various types of DNA damage. Using a luciferase reporter-gene tagged with ATAD5, a cell-based assay [developed by Kyungjae Myung, NHGRI, NIH] was used to measure the induction of ATAD5 in human embryonic kidney cells (HEK293T). So, increase in luciferase activity can be used to identify the compounds that cause genetic stress.
Tox21 Assay Protocol Summary: For genotoxicity screening, 2,000 cells in 5 uL/well were dispensed into white, solid-bottom 1536-well plates using a Multidrop Combi (Thermo Scientific) dispenser. Following transfer of 23 nL compound or DMSO vehicle by a pin tool, the plates were incubated 16 hr at 37C and 5% CO2. 5 ul Amplite (AAT Bioquest, Inc.) was then added to each plate and following 30 min incubation at room temperature, luciferase activity was quantified on a ViewLux CCD-based plate reader.
Consider `O=C(O)CC(=O)O`, for which the Potency result was “inactive”.
To `CN(Cc1cc(Br)cc(Br)c1N)C1CCCCC1` belongs “inactive”; to `CCCC(CC)CCCCCCCN` (stereo not given), “inactive”.
`O=C1NCCN1CCN1CCC(c2cn(-c3ccc(F)cc3)c3ccc(Cl)cc23)CC1`: the Potency result was “inactive”.
Consider `COC(=O)NCCC[Si](OC)(OC)OC`, for which the Potency entry is “inactive”.
Consider `CC1CCCNC1` (stereo not given), for which the Potency entry is “inactive”.
Under `Cc1cccc(Br)c1` stands “inactive”.
For the compound `C=C[C@](C)(O)CC[C@@H]1[C@@]2(C)CCCC(C)(C)[C@@H]2CC[C@@]1(C)O`, the Potency result was “inactive”.
Turning to `CC(C)(C)c1cc(/C=C2\SC(=N)NC2=O)cc(C(C)(C)C)c1O`, the Potency result is “inactive”.
Take `C=C(C)C(=O)OCCC[Si](Cl)(Cl)Cl`: the Potency result was “inactive”.
As for `CCCCCCCCCCCCCCNCCO`, the Potency entry is “inactive”.
Take `Nc1cc(Cl)c([N+](=O)[O-])cc1O`: the Potency entry was “inactive”.
Take `CC(C)c1cccc(C(C)C)c1N1C(=O)c2ccc(O)cc2C1=O`: the Potency result is “inactive”.
To `CCC(C)c1cc([N+](=O)[O-])cc([N+](=O)[O-])c1OC(=O)OC(C)C` (stereo not given) belongs “inactive”.
To `CCCCCCCC/C=C\CCCCCCCC(=O)NCc1ccc(O)c(OC)c1` belongs “inactive”; to `O[C@@H](c1cc(C(F)(F)F)nc2c(C(F)(F)F)cccc12)[C@H]1CCCCN1`, “inactive”.
Under `c1ccc(Nc2cccc3ccccc23)cc1` stands “inactive”.
`Cc1cn[nH]c1`: the Potency result is “inactive”.
As to `COc1ccccc1OCCNCC(O)COc1cccc2[nH]c3ccccc3c12` (stereo not given), the Potency entry is “inactive”.
In the case of `CCN(CC)CCNc1ccc(CO)c2sc3ccccc3c(=O)c12`, the Potency result was “inactive”.
For `C/C=C/C(=O)Oc1c(CCCCCC(C)C)cc([N+](=O)[O-])cc1[N+](=O)[O-]`, the Potency entry was “inactive”.
To `ClC/C=C\CCl` belongs “inactive”; to `O=C1C=CC(=O)N1c1ccccc1`, “inactive”.
For `CC(C)=C1CC[C@@H](C)CC1=O`, the Potency result is “inactive”.
As for `CC(C)(c1cc(Br)c(OCCO)c(Br)c1)c1cc(Br)c(OCCO)c(Br)c1`, the Potency result was “inactive”.
Under `O=C1NCN(c2ccccc2)C12CCN(CCCC(c1ccc(F)cc1)c1ccc(F)cc1)CC2` stands “inactive”; under `CC(=O)Oc1ccc(C2(c3ccc(OC(C)=O)cc3)C(=O)Nc3ccccc32)cc1`, “inactive”; under `CCCCCCCCCCCCCCCC`, “inactive”.
Under `CC(COC(=O)c1ccccc1)OC(=O)c1ccccc1` (stereo not given) stands “inactive”; under `C[Si](C)(C)Cl`, “inactive”.
On to `CN(C)CCOC(c1ccccc1)c1ccccc1` (tested in a mixture with another compound), for which the Potency entry was “inactive”.
Under `CCCCCCCC/C=C\CCCCCCCC(=O)N(C)CC(=O)O` stands “inactive”.
As to `c1cc2c3c(c1)ccc1cccc(c13)C2`, the Potency result was “inactive”.
Regarding `COc1cc(C=C2CCC/C(=C\c3ccc(O)c(OC)c3)C2=O)ccc1O`, the Potency result was “inactive”.
In the case of `CCCOc1sc(C(=O)N2CCC(c3cc(CN)ccc3F)CC2)c(C)c1Br`, the Potency result is “inactive”.
To `CCCCNc1c(C(=O)OCC)c(C)nc2c1cnn2CC` belongs “inactive”; to `CC(C(O)c1ccccc1)N(C)CCOC(c1ccccc1)c1ccccc1` (stereo not given), “inactive”.
Under `O=C(O)CCn1c2c(c3ccccc31)C[C@H](NS(=O)(=O)c1ccc(F)cc1)CC2` stands “inactive”; under `CCCCCCCC/C=C\CCCCCCCC(=O)OCCOC(=O)CCCCCCC/C=C\CCCCCCCC`, “inactive”.
Take `Cc1oc(-c2ccccc2)nc1CCOc1ccc(C[C@H](Nc2ccccc2C(=O)c2ccccc2)C(=O)O)cc1`: the Potency result was “inactive”.
